Data: PubChem BioAssay AID1159580 (chemical genetic matrix, 2015)
Where “and” joins values, the source holds several entries; their conditions need not be identical. Identical values can stand only once. Hit rate of the full screen: of about 5,500 compounds, about 2,000 (36%) were called active. Roughly 18% stayed inconclusive and do not appear here. Rule as the data show it: active = normalized growth mostly below about 0.91 (no sharp cut-off); inconclusive = no clear call, values can overlap the other calls; inactive = mostly above about 0.92. The list shows a part of the results.

Assay: chemical genetic growth profiling, strain panel (AID 1159580);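 also: tested at 20 µM; growth read once vehicle control cultures reached saturation at 30 °C; 1 = growth at the plate median or of vehicle wells; lower values mean less growth of the strain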
Settings: S. cerevisiae deletion strains, growth OD

Measured: normalized growth

CCN(CC)C(C)CN1c2ccccc2Sc2ccccc21 (configuration not stated)
inactive: locus YAL013W, strain DEP1, active compounds read low 0.983 | locus YAL030W, strain snc1, active compounds read low 0.965 | locus YBR009C, strain hhf1, active compounds read low 0.925 | locus YBR021W, strain FUR4, active compounds read low 0.852 | locus YBR171W, strain sec66, active compounds read low 0.998 | locus YBR229C, strain ROT2, active compounds read low 0.982 | locus YBR231C, strain swc5, active compounds read low 0.937 | locus YCL011C, strain gbp2, active compounds read low 0.953 | locus YCL016C, strain dcc1, active compounds read low 0.923 | locus YCL029C, strain bik1, active compounds read low 0.933 | locus YCL061C, strain MRC1, active compounds read low 0.932 | locus YCL069W, strain vba3, active compounds read low 0.947 | locus YCR088W, strain abp1, active compounds read low 0.986 | locus YDL005C, strain med2, active compounds read low 1 | locus YDL035C, strain GPR1, active compounds read low 0.917 | locus YDL040C, strain nat1, active compounds read low 1 | locus YDL074C, strain BRE1, active compounds read low 0.864 | locus YDL101C, strain DUN1, active compounds read low 0.978 | locus YDL134C, strain PPH21, active compounds read low 0.966 | locus YDL185W, strain tfp1, active compounds read low 0.947 | locus YDL192W, strain arf1, active compounds read low 0.97 | locus YDR001C, strain nth1, active compounds read low 0.987 | locus YDR069C, strain doa4, active compounds read low 0.973 | locus YDR101C, strain arx1, active compounds read low 0.967 | locus YDR137W, strain rgp1, active compounds read low 1.14 | locus YDR150W, strain NUM1, active compounds read low 0.977 | locus YDR162C, strain NBP2, active compounds read low 0.987 | locus YDR297W, strain sur2, active compounds read low 0.939 | locus YDR318W, strain mcm21, active compounds read low 0.926 | locus YDR334W, strain swr1, active compounds read low 1.03 | locus YDR335W, strain msn5, active compounds read low 0.959 | locus YDR392W, strain spt3, active compounds read low 0.911 | locus YDR502C, strain sam2, active compounds read low 0.954 | locus YEL003W, strain gim4, active compounds read low 0.984 | locus YEL037C, strain rad23, active compounds read low 0.984 | locus YEL061C, strain CIN8 (second series), active compounds read low 0.992 | locus YEL061C, strain CIN8, active compounds read low 0.991 | locus YER015W, strain faa2, active compounds read low 0.937 | locus YER110C, active compounds read low 0.956 | locus YER111C, strain swi4, active compounds read low 0.987 | locus YER155C, strain BEM2, active compounds read low 0.964 | locus YER167W, strain BCK2, active compounds read low 0.909 | locus YFR010W, strain ubp6, active compounds read low 0.914 | locus YGL078C, strain dbp3, active compounds read low 0.98 | locus YGL086W, strain mad1, active compounds read low 0.952 | locus YGL167C, strain pmr1, active compounds read low 0.999 | locus YGL227W, strain vid30, active compounds read low 0.995 | locus YGL248W, strain PDE1, active compounds read low 0.957 | locus YGR078C, strain PAC10, active compounds read low 0.905 | locus YGR135W, strain pre9, active compounds read low 0.918 | locus YGR229C, strain SMI1, active compounds read low 0.904 | locus YHR013C, strain ard1, active compounds read low 0.972 | locus YHR030C, strain SLT2, active compounds read low 0.976 and 1.03 | locus YHR079C, strain IRE1 (second series), active compounds read low 0.935 | locus YHR079C, strain IRE1, active compounds read low 1.06 | locus YHR094C, strain hxt1, active compounds read low 0.95 | locus YHR129C, strain ARP1, active compounds read low 0.986 | locus YHR200W, strain rpn10, active compounds read low 0.95 | locus YIL066C, strain RNR3, active compounds read low 0.97 | locus YIL073C, strain SPO22, active compounds read low 0.767 | locus YIL125W, strain kgd1, active compounds read low 0.98 | locus YIR030C, strain dcg1, active compounds read low 0.953 | locus YJL092W, strain hpr5, active compounds read low 0.954 | locus YJL095W, strain BCK1 (second series), active compounds read low 0.946 | locus YJL095W, strain BCK1, active compounds read low 0.861 and 1.02 | locus YJL115W, strain asf1, active compounds read low 0.992 | locus YJL129C, strain trk1, active compounds read low 1.04 | locus YJL134W, strain LCB3, active compounds read low 0.986 | locus YJL154C, strain vps35, active compounds read low 0.975 | locus YJL164C, strain tpk1, active compounds read low 0.928 | locus YJL168C, strain set2, active compounds read low 0.961 | locus YJL187C, strain SWE1 (second series), active compounds read low 0.957 | locus YJR043C, strain POL32, active compounds read low 0.903 | locus YJR066W, strain TOR1, active compounds read low 0.872
active: locus YAL021C, strain ccr4, active compounds read low 0.399 | locus YAL026C, strain drs2, active compounds read low 0.77 | locus YBL061C, strain skt5, active compounds read low 0.909 | locus YBR023C, strain chs3, active compounds read low 0.889 | locus YBR279W, strain paf1, active compounds read low 0.896 | locus YDR159W, strain sac3, active compounds read low 0.775 | locus YDR195W, strain ref2 1.23 [resistant] | locus YDR388W, active compounds read low 0.914 | locus YER016W, strain bim1, active compounds read low 0.921 | locus YER155C, strain BEM2 (second series), active compounds read low 0.751 | locus YGL173C, strain kem1, active compounds read low 0.898 | locus YGL240W, strain doc1, active compounds read low 0.799 | locus YGL253W, strain hxk2, active compounds read low 0.907 | locus YGR252W, strain gcn5, active compounds read low 0.72 | locus YHR027C, strain rpn1, active compounds read low 0.796 | locus YHR142W, strain chs7, active compounds read low 0.863 | locus YJL166W, strain qcr8, active compounds read low 0.898 | locus YJL187C, strain SWE1, active compounds read low 0.911
